Laboratory results taken from PubChem BioAssay AID1159580 (chemical genetic matrix, 2015).
About 2,000 (36%) of roughly 5,500 compounds were called active. About 18% were inconclusive and are not listed. Cut-off read from the data, not from the text of the source: active = normalized growth mostly below about 0.91 (no sharp cut-off); inconclusive = no clear call, values can overlap the other calls; inactive = mostly above about 0.92. The list shows a part of the results.

Assay: chemical genetic growth profiling, strain panel (AID 1159580);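 note: tested at 20 µM; growth read once vehicle control cultures reached saturation at 30 °C; 1 = growth at the plate median or of vehicle wells; lower values mean less growth of the strain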
Conditions: growth OD
[1] = S. cerevisiae deletion strains, locus YAL013W, strain DEP1, hits give low values
[2] = S. cerevisiae deletion strains, locus YBR229C, strain ROT2, hits give low values
[3] = S. cerevisiae deletion strains, locus YDL101C, strain DUN1, hits give low values
[4] = S. cerevisiae deletion strains, locus YDR150W, strain NUM1, hits give low values
[5] = S. cerevisiae deletion strains, locus YEL061C, strain CIN8, hits give low values
[6] = S. cerevisiae deletion strains, locus YGR078C, strain PAC10, hits give low values
[7] = S. cerevisiae deletion strains, locus YHR030C, strain SLT2, hits give low values
[8] = S. cerevisiae deletion strains, locus YHR087W, strain rtc3, hits give low values
[9] = S. cerevisiae deletion strains, locus YJL187C, strain SWE1, hits give low values
[10] = S. cerevisiae deletion strains, locus YJR043C, strain POL32, hits give low values
[11] = S. cerevisiae deletion strains, locus YJR075W, strain HOC1, hits give low values
[12] = S. cerevisiae deletion strains, locus YLR039C, strain RIC1, hits give low values
[13] = S. cerevisiae deletion strains, locus YLR058C, strain SHM2 (second series), hits give low values
[14] = S. cerevisiae deletion strains, locus YLR085C, strain ARP6, hits give low values
[15] = S. cerevisiae deletion strains, locus YLR262C, strain YPT6, hits give low values
[16] = S. cerevisiae deletion strains, locus YML094W, strain GIM5, hits give low values
[17] = S. cerevisiae deletion strains, locus YMR219W, strain ESC1, hits give low values
[18] = S. cerevisiae deletion strains, locus YMR263W, strain SAP30, hits give low values
[19] = S. cerevisiae deletion strains, locus YNL153C, strain GIM3, hits give low values
[20] = S. cerevisiae deletion strains, locus YNL298W, strain CLA4 (second series), hits give low values
[21] = S. cerevisiae deletion strains, locus YNL322C, strain KRE1, hits give low values
[22] = S. cerevisiae deletion strains, locus YNR030W, strain Alg12, hits give low values
[23] = S. cerevisiae deletion strains, locus YOL006C, strain TOP1, hits give low values
[24] = S. cerevisiae deletion strains, locus YPL055C, strain LGE1, hits give low values
[25] = S. cerevisiae deletion strains, locus YPL241C, strain CIN2, hits give low values
[26] = S. cerevisiae deletion strains, locus YPR135W, strain CTF4, hits give low values

Measured: normalized growth

CC(C)(C)c1cc(-c2csc(-c3ccc(Cl)cc3)n2)cc(C(C)(C)C)c1O
inactive: [1] 1 | [2] 1.02 | S. cerevisiae deletion strains, locus YCL061C, strain MRC1, hits give low values 1.01 | [3] 1.02 | S. cerevisiae deletion strains, locus YDL134C, strain PPH21, hits give low values 1.02 | [4] 0.943 | [5] 1.03 | [6] 1.01 | [7] 1.09 | [8] 1.01 | [9] 1.02 | [10] 1.01 | [11] 1.03 | [12] 1.09 | [13] 1.02 | [15] 1.05 | [16] 1.03 | [17] 1.01 | [18] 0.96 | [19] 1 | [20] 1.04 | [21] 1.01 | [22] 1.03 | [23] 1.18 | [24] 0.911 | [25] 1.01 | [26] 1.07 | S. cerevisiae strains, strain wild type, hits give low values 1.02
active: [14] 1.22 [resistant]

Cc1ccc(-c2csc(-c3ccc(Cl)cc3)n2)c(C)c1
active: [7] 0.611 | [14] 0.753 | [23] 0.686
inactive: [1] 0.979 | [2] 0.978 | [3] 0.968 | [4] 0.987 | [5] 0.914 | [6] 0.989 | [8] 0.956 | [9] 0.994 | [10] 0.994 | [11] 1.01 | [12] 0.926 | [13] 0.988 | [15] 0.952 | [16] 0.9 | [17] 0.998 | [18] 1.01 | [19] 1.01 | [20] 0.908 | [21] 0.987 | [22] 0.949 | [24] 0.968 | [25] 1.1 | [26] 0.772

Cc1ccc(-c2csc(-c3cccnc3)n2)c(C)c1
active: [7] 0.763 | S. cerevisiae deletion strains, locus YLR113W, strain HOG1, hits give low values 0.854 | S. cerevisiae deletion strains, locus YPL256C, strain CLN2, hits give low values 0.849
inactive: S. cerevisiae deletion strains, locus YAR019C, strain CDC15, hits give low values 0.948 | S. cerevisiae deletion strains, locus YBL105C, strain PKC1, hits give low values 0.967 | S. cerevisiae deletion strains, locus YBR135W, strain CKS1, hits give low values 0.954 | S. cerevisiae deletion strains, locus YBR136W, strain MEC1, hits give low values 0.958 | S. cerevisiae deletion strains, locus YBR160W, strain CDC28, hits give low values 0.963 | S. cerevisiae deletion strains, locus YDL017W, strain CDC7, hits give low values 0.967 | S. cerevisiae deletion strains, locus YDL028C, strain MPS1, hits give low values 0.964 | [3] 0.938 | S. cerevisiae deletion strains, locus YDL108W, strain KIN28, hits give low values 0.964 | S. cerevisiae deletion strains, locus YDL132W, strain cdc53, hits give low values 0.946 | S. cerevisiae deletion strains, locus YDL214C, strain PRR2, hits give low values 0.88 | S. cerevisiae deletion strains, locus YDR052C, strain DBF4, hits give low values 0.96 | S. cerevisiae deletion strains, locus YDR054C, strain cdc34, hits give low values 0.943 | S. cerevisiae deletion strains, locus YDR226W, strain ADK1, hits give low values 0.964 | S. cerevisiae deletion strains, locus YDR477W, strain SNF1, hits give low values 0.87 | S. cerevisiae deletion strains, locus YER123W, strain YCK3, hits give low values 0.769 | S. cerevisiae deletion strains, locus YER133W, strain GLC7, hits give low values 0.85 | S. cerevisiae deletion strains, locus YFL009W, strain cdc4, hits give low values 0.954 | S. cerevisiae deletion strains, locus YFL029C, strain CAK1, hits give low values 0.943 | S. cerevisiae deletion strains, locus YFR003C, strain YPI1, hits give low values 0.959 | S. cerevisiae deletion strains, locus YFR019W, strain FAB1, hits give low values 0.821 | S. cerevisiae deletion strains, locus YFR028C, strain CDC14, hits give low values 0.947 | S. cerevisiae deletion strains, locus YGR040W, strain KSS1, hits give low values 0.832 | S. cerevisiae deletion strains, locus YGR052W, strain FMP48, hits give low values 0.933 | S. cerevisiae deletion strains, locus YGR092W, strain DBF2, hits give low values 0.737 | S. cerevisiae deletion strains, locus YHR079C, strain IRE1, hits give low values 0.839 | S. cerevisiae deletion strains, locus YHR082C, strain KSP1, hits give low values 0.901 | S. cerevisiae deletion strains, locus YHR205W, strain SCH9, hits give low values 0.886 | S. cerevisiae deletion strains, locus YIL147C, strain SLN1, hits give low values 0.957 | S. cerevisiae deletion strains, locus YJL095W, strain BCK1, hits give low values 0.772 | S. cerevisiae deletion strains, locus YJL128C, strain PBS2, hits give low values 0.946 | S. cerevisiae deletion strains, locus YJL157C, strain FAR1, hits give low values 0.898 | S. cerevisiae deletion strains, locus YJR016C, strain ILV3, hits give low values 0.956 | S. cerevisiae deletion strains, locus YJR066W, strain TOR1 (second series), hits give low values 0.796 | S. cerevisiae deletion strains, locus YJR066W, strain TOR1, hits give low values 0.833 | S. cerevisiae deletion strains, locus YKL048C, strain ELM1, hits give low values 0.939 | S. cerevisiae deletion strains, locus YKL067W, strain YNK1, hits give low values 0.897 | S. cerevisiae deletion strains, locus YKL101W, strain HSL1, hits give low values 0.914 | S. cerevisiae deletion strains, locus YKL193C, strain SDS22, hits give low values 0.945 | S. cerevisiae deletion strains, locus YKL203C, strain TOR2, hits give low values 0.847 | S. cerevisiae deletion strains, locus YLR133W, strain CKI1, hits give low values 0.905 | S. cerevisiae deletion strains, locus YLR403W, strain SFP1, hits give low values 0.809 | S. cerevisiae deletion strains, locus YML070W, strain DAK1, hits give low values 0.891 | S. cerevisiae deletion strains, locus YMR001C, strain CDC5, hits give low values 0.957 | S. cerevisiae deletion strains, locus YMR205C, strain PFK2 (second series), hits give low values 0.879 | S. cerevisiae deletion strains, locus YMR277W, strain FCP1, hits give low values 0.951 | S. cerevisiae deletion strains, locus YNL006W, strain LST8, hits give low values 0.96 | S. cerevisiae deletion strains, locus YNL020C, strain ARK1, hits give low values 0.898 | S. cerevisiae deletion strains, locus YNL161W, strain CBK1, hits give low values 0.96 | S. cerevisiae deletion strains, locus YNL183C, strain NPR1, hits give low values 0.826 | S. cerevisiae deletion strains, locus YNL207W, strain RIO2, hits give low values 0.935 | S. cerevisiae deletion strains, locus YNL222W, strain SSU72, hits give low values 0.955 | S. cerevisiae deletion strains, locus YNL307C, strain MCK1 (second series), hits give low values 0.862 | S. cerevisiae deletion strains, locus YOL078W, strain AVO1, hits give low values 0.953 | S. cerevisiae deletion strains, locus YOL136C, strain PFK27, hits give low values 0.894 | S. cerevisiae deletion strains, locus YOR061W, strain CKA2, hits give low values 0.912 | S. cerevisiae deletion strains, locus YOR119C, strain RIO1, hits give low values 0.881 | S. cerevisiae deletion strains, locus YOR231W, strain MKK1, hits give low values 0.841 | S. cerevisiae deletion strains, locus YOR329C, strain SCD5, hits give low values 0.951 | S. cerevisiae deletion strains, locus YPL031C, strain PHO85, hits give low values 0.832 | S. cerevisiae deletion strains, locus YPL153C, strain RAD53, hits give low values 0.838 | S. cerevisiae deletion strains, locus YPL204W, strain HRR25, hits give low values 0.796 | S. cerevisiae deletion strains, locus YPL209C, strain IPL1, hits give low values 0.955 | S. cerevisiae deletion strains, locus YPR025C, strain CCL1, hits give low values 0.959 | S. cerevisiae deletion strains, locus YPR106W, strain ISR1, hits give low values 0.957 | S. cerevisiae deletion strains, locus YPR111W, strain DBF20, hits give low values 0.966 | S. cerevisiae deletion strains, strain NNK1, hits give low values 0.947 | S. cerevisiae deletion strains, strain TSCII, hits give low values 0.948
